For 37 sequences, seed-corrected z-score results are on record in PubChem BioAssay AID1159506 (National Center for Advancing Translational Sciences (NCATS), 2015).

In all, about 59,000 sequences were measured (the read-out: median about -0.00055, lowest 2% from about -2 on). Only a selection was taken, and the lowest values are over-represented in it overall.

A short description of this assay: Identification of proteins required for the processing of the EWS-FLI1 nascent transcript.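 Note: robust z of luciferase light less the median z of siRNAs with the same seed.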 Particulars: TC32 Ewing sarcoma NR0B1-luc vs CMV-luc (EWS-FLI1 target promoter against control promoter), 48 h; screened at 20 nM (by protocol). In a few lines:
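Readout: OneGlo luminescence, 48 h post-transfection, TC32-NR0B1-luc vs TC32-CMV-luc in parallel. siRNA 20 nM final, RNAiMax lipid, 600 cells/well; z-score-MAD transformed, then seed-adjusted.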
Consider UAAUGUACAUCUCUCGUCC against CNGA1, for which the seed-corrected z-score was -2.2.
In turn, UUAAAGACUCGGUUCACUG against PLXNA3 returned a seed-corrected z-score of -1.44.
As for AUAUCGAACAGUUUGGUAC against CTDNEP1, the figure is 0.928; as for UGAGUCAAAUGUUCUUUGG against KLF16, 0.422.
UAAUUGAACUGAUCCAGUC against WDR12 had a seed-corrected z-score of -0.242.
Then UCUGUGUCCACAGAGCCGU against GPR78, with -2.26.
As for AUAGUUAUUCUUGUCGGGC against HVCN1, the figure is -0.696; as for UUAGGGAUGAACCAAGGCA against ATP6V0E1, 0.122; as for UCAUUAGACAUAACAUUGC against ALG13, 0.117.
As for UACAAUUACAUCAUCGUCC against GLT8D2, the figure is -0.139; as for UACAUUGACAGCAUAUCCU against NSDHL, 0.882.
Take UACAACAAUAGCCACAGCU against OR52W1: the seed-corrected z-score is -2.15.
Regarding UACUAGGUACGAACCGUCC against PPTC7, the seed-corrected z-score is -0.527.
As for ACAUCUGUCAGGGUCAUCG against NOD1, the figure is -0.0205; as for AGCUGCUAAACUUUCAUCC against JAKMIP2, -2.59; as for UUCUUGUUGGAUAAUGCUG against RFX8, 0.126.
Then AUAGGUGAGACGGAGGCUC against VASN, with 0.00423; and UAGGAGAUAAAGAUAACUA against OR5B2, with -12.5.
In turn, UGUUCCUUUAUUGUAGCCC against ALG13 returned a seed-corrected z-score of 0.155.
As for UGAACAUUGAGUAACGAAC against ORAOV1, the figure is 0.0373.
UUGAUAUCCAGCACAUUGC against CORO2B: the seed-corrected z-score was 1.69.
Regarding UUUGCGAUGUUCCUCUUCC against GOLIM4, the seed-corrected z-score amounted to 0.684.
UGAUAUUUUGGUGCGUUGU against FBXO45 registered a seed-corrected z-score of 0.68.
Then UGAGCACAGAAAGUGGACC against SNRPD2P1, with -0.553; and UCUUGUCGUAGUUCGUGGG against DUS3L, with -2.02; and UGCCUGGAGAGAGUGUACG against PGLYRP1, with -0.292.
As for AUAUUAGCAUUCUUAAUGG against ABCB10, the figure is -0.347.
With UCCAUGUUGUCGAUCAUCU against RGS9BP, the seed-corrected z-score was -2.21.
As for UCCCAACCCAGUCAUAACC against BEST3, the figure is 0.332.
The sequence ACAUCUAUCACAUCUAAGG against ZC3H13 came in with a seed-corrected z-score of 0.428.
As for UUAAUAACCUCAGAAAUGG against TCTEX1D1, the figure is 0.0567; as for UUAGCAUUAAAACAGGUAG against GC, -0.347; as for AUAUGUAUCAGAACUGGGA against SAE1, -0.67.
As for UUUAUUUAGACUUAUGAUC against PTH, the figure is -2.27; as for AAAGUCCCAAGUGCUAAGA against FAM180B, 2.95.
As for AUCGAUUUUAAUGAACCGC against RPS4X, the figure is 1.4; as for UGAGUUUCAUCAUAGUCUG against BMX, -4.87.
